Measured values: PubChem BioAssay (Tox21)
Inconclusive results are not listed. Activity calls are given as the source filed them. Unless noted, calls come from the whole dose curve; as a rule, active = well fitted curve in the direction sought with a large enough effect in the repeat runs; inconclusive = weak or mixed curves; inactive = no such curve, though single readings can be large; an effect the other way counts as inactive or inconclusive.

Assays:
[1] = qHTS assay to identify small molecule agonists of the hypoxia (HIF-1) signaling pathway (AID 1224846; active = well fitted activation curve with a large enough effect in the signal ratio in the repeat runs, not every such curve was filed as active; the % refers to the signal ratio)
In short: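 Compounds added to ME-180 cells carrying hypoxia-response-element beta-lactamase reporter (0.5% dialyzed FBS, 5 h preplating), 17 h at 37C; agonist activity detected by CCF4-AM B/G FRET read-out.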

[2] = qHTS assay to identify small molecule agonists of H2AX - cell viability counter screen (AID 1224847; calls by dose curve;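 note: wild-type CHO-K1 cells; top concentration of the series differs between compounds; nearly all actives have a fitted effect of over 30% in size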)
In short: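 After overnight plating of 1000 CHO-K1 cells per well, a 15-concentration compound series was applied for 3 hr at 37C. Luminescence from CellTiter-Glo, read following 30 min at room temperature, reflected cell viability.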

[3] = qHTS assay to identify small molecule antagonists of the estrogen related receptor (ERR) signaling pathway from Tox21 library (AID 1224848); note: nearly all actives have a fitted effect of over 50% in size
In short: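 Compounds dissolved in DMSO are pin-transferred onto ERR reporter cells (2,000 per well) that have settled for 6 h at 37 C. Plates then incubate 18 h at 37 C before ONE-Glo luciferase reagent and a luminescence read 30 min later.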

[4] = qHTS assay to identify small molecule agonists of the estrogen related receptor (ERR) signaling pathway from Tox21 library (AID 1224849; calls by dose curve; note: nearly all actives have a fitted effect of over 15% in size); settings: ERR reporter cell line, ONE-Glo luciferase, 18 h; at 92.4 µM (top of the series) unless noted
In short: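 Luminescent agonist read-out (One-Glo, 30-minute room-temperature incubation) following 18-hour compound treatment at 37 C of the ERR cell line, which had been plated 6 hours before dosing.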

[5] = qHTS RealTime-Glo MT Cell Viability Assay in HepG2 cells - 24 hour (AID 1224867); note: nearly all actives have a fitted effect of over 50% in size
In short: (§1)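 Cell number in HepG2 cultures estimated from NanoLuc luminescence generated by metabolic reduction of a prosubstrate by living cells. The homogeneous, nonlytic format allowed repeated reads at 0, 8, 16, 24, 32 and 40 h of compound exposure.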

[6] = qHTS RealTime-Glo MT Cell Viability Assay in HEK293 cells - 32 hour (AID 1224868); note: top concentration of the series differs between compounds; nearly all actives have a fitted effect of over 50% in size
In short: (§2)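 Homogeneous bioluminescent viability format in HEK293 cells (600 cells/well). Following 5 h at 37 C/5% CO2, 23 nL compound was pintooled; the signal was measured repeatedly during 40 h incubation.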

[7] = A CellTox Green Cytotoxicity Assay to monitor cytotoxicity in HEK293 cells - 0 hour (AID 1224869); note: nearly all actives have a fitted effect of over 50% in size
In short: (§3)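 Fluorescence from a DNA-binding dye excluded by viable cells was measured repeatedly in the same HEK293 wells (600 cells/well) during continuous compound exposure at 37 C. Each assay gives one read point: 0, 8, 16, 24, 32 or 40 h.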

[8] = qHTS RealTime-Glo MT Cell Viability Assay in HepG2 cells - 40 hour (AID 1224870); note: nearly all actives have a fitted effect of over 50% in size
In short: (§4)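 HepG2 cells (600/well) mixed with RealTime-Glo MT reagent, settled 5 h at 37 C/5% CO2 before compound addition. Nonlytic NanoLuc luminescence from viable-cell prosubstrate reduction read repeatedly during 40 h treatment at 37 C.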

[9] = A CellTox Green Cytotoxicity Assay to monitor cytotoxicity in HEK293 cells - 40 hour (AID 1224871); note: nearly all actives have a fitted effect of over 45% in size
In short: as §3

[10] = qHTS RealTime-Glo MT Cell Viability Assay in HEK293 cells - 16 hour (AID 1224872)
In short: as §2

[11] = qHTS RealTime-Glo MT Cell Viability Assay in HepG2 cells - 8 hour (AID 1224873); note: nearly all actives have a fitted effect of over 55% in size
In short: as §4

[12] = qHTS RealTime-Glo MT Cell Viability Assay in HEK293 cells - 40 hour (AID 1224874); settings: RealTime-Glo luminescence; max response: hits give low values; note: nearly all actives have a fitted effect of over 50% in size
In short: (§5)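 Luminescence, which tracks viable cell number through reduction of the prosubstrate to a NanoLuc substrate, was read over continuous 37 C culture. Cells (600/well) were premixed with reagent and rested 5 h before 23 nL of compound in DMSO was pinned.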

[13] = A CellTox Green Cytotoxicity Assay to monitor cytotoxicity in HEK293 cells - 24 hour (AID 1224875); note: nearly all actives have a fitted effect of over 45% in size
In short: as §3

[14] = A CellTox Green Cytotoxicity Assay to monitor cytotoxicity in HepG2 cells - 16 hour (AID 1224876); note: nearly all actives have a fitted effect of over 45% in size
In short: (§6)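 Real-time cytotoxicity: fluorescence of a cell-impermeant cyanine dye binding DNA of dead HepG2 cells, measured repeatedly (0–40 h) during compound exposure at 37 C. Cells seeded 600/well with reagent, dosed after 5 h.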

[15] = qHTS RealTime-Glo MT Cell Viability Assay in HepG2 cells - 32 hour (AID 1224877); note: nearly all actives have a fitted effect of over 55% in size
In short: as §1

[16] = A CellTox Green Cytotoxicity Assay to monitor cytotoxicity in HepG2 cells - 24 hour (AID 1224878); note: nearly all actives have a fitted effect of over 45% in size
In short: as §6

[17] = A CellTox Green Cytotoxicity Assay to monitor cytotoxicity in HepG2 cells - 40 hour (AID 1224879); note: nearly all actives have a fitted effect of over 40% in size; note: potency is the fitted concentration of half-maximal effect
In short: as §6

[18] = qHTS RealTime-Glo MT Cell Viability Assay in HEK293 cells - 0 hour (AID 1224880)
In short: as §5

[19] = A CellTox Green Cytotoxicity Assay to monitor cytotoxicity in HEK293 cells - 32 hour (AID 1224881); note: nearly all actives have a fitted effect of over 40% in size
In short: as §3

[20] = A CellTox Green Cytotoxicity Assay to monitor cytotoxicity in HepG2 cells - 0 hour (AID 1224882); note: nearly all actives have a fitted effect of over 35% in size
In short: as §6
% is set by controls: 0 for no effect and ±100 for the full control effect.

C[Si](C)(C)Cl
inactive: outcome [1] | Potency [2] | Potency [3] | activity change, positive = activation [4] 0.496% | Potency [5] | Potency [6] | Potency [7] | Potency [8] | Potency [9] | Potency [10] | Potency [11] | max response [12] 8.44% | Potency [13] | Potency [14] | Potency [15] | Potency [16] | Potency [17] | Potency [18] | Potency [19] | Potency [20]

[O]=[Zr]
inactive: outcome [1] | Potency [2] | Potency [3] | activity change, positive = activation [4] 5.09% | Potency [5] | Potency [6] | Potency [7] | Potency [8] | Potency [9] | Potency [10] | max response [12] 1.9% | Potency [13] | Potency [14] | Potency [15] | Potency [16] | Potency [17] | Potency [18] | Potency [19] | Potency [20]

CCCCCCCCCCCCCCCCCO
inactive: activation [1] -0.342% [at 15.8 µM] | activity change, negative = cytotoxicity [2] -0.549% [at 31.6 µM] | activity, negative = inhibition [3] -9.79% [at 19 µM] | activity change, positive = activation [4] -4.89% [at 19 µM] | activity change, negative = cytotoxicity [5] 0.355% [at 15.8 µM] | activity change, negative = cytotoxic [6] 6.41% [at 15.8 µM] | cytotoxicity [7] -13.6% [at 15.8 µM] | activity change, negative = cytotoxic [8] -3.35% [at 15.8 µM] | cytotoxicity increase [9] -18.9% [at 15.8 µM] | activity change, negative = cytotoxicity [10] -0.33% [at 15.8 µM] | viability change, negative = cytotoxic [11] 4.95% [at 15.8 µM] | max response [12] 0.671% | activity change [13] -19.9% [at 15.8 µM, hits give high values] | cytotoxicity increase [14] 1.01% [at 15.8 µM] | activity change, negative = cytotoxic [15] -2.69% [at 15.8 µM] | cytotoxicity [16] 1.75% [at 15.8 µM] | cytotoxicity increase [17] 4.05% [at 15.8 µM] | activity change, negative = cytotoxicity [18] -0.227% [at 15.8 µM] | cytotoxicity [20] -1.06% [at 15.8 µM]

CC(C)(C)c1n[nH]c(=O)n(N)c1=O
inactive: outcome [1] | Potency [2] | Potency [3] | activity change, positive = activation [4] -7.06% | Potency [5] | Potency [6] | Potency [7] | Potency [8] | Potency [9] | Potency [10] | max response [12] -0.732% | Potency [13] | Potency [14] | Potency [15] | Potency [16] | Potency [17] | Potency [18] | Potency [19]

COc1cccc(CCc2ccccc2OCC(CN(C)C)OC(=O)CCC(=O)O)c1 (configuration not stated)
inactive: outcome [1] | Potency [2] | Potency [3] | activity change, positive = activation [4] -1.11% [at 42.5 µM] | Potency [5] | Potency [8] | Potency [9] | Potency [10] | Potency [11] | Potency [13] | Potency [18] | Potency [20]
active: Potency [17] 26.8 µM

CC1CNCC(C)O1 (configuration not stated)
inactive: outcome [1] | Potency [2] | Potency [5] | Potency [6] | Potency [7] | Potency [8] | Potency [9] | Potency [10] | Potency [11] | max response [12] 11.7% | Potency [13] | Potency [14] | Potency [15] | Potency [16] | Potency [17] | Potency [18] | Potency [19]

CCC(=O)OCCc1ccccc1
inactive: outcome [1] | Potency [2] | Potency [5] | Potency [6] | Potency [7] | Potency [8] | Potency [9] | Potency [10] | Potency [11] | max response [12] 14% | Potency [13] | Potency [14] | Potency [15] | Potency [16] | Potency [17] | Potency [18] | Potency [19] | Potency [20]

C=CC/C=C/C/C=C/C/C=C/C
inactive: outcome [1] | Potency [2] | Potency [3] | activity change, positive = activation [4] 3.56% | Potency [5] | Potency [6] | Potency [9] | Potency [10] | Potency [11] | max response [12] 0% | Potency [13] | Potency [14] | Potency [15] | Potency [16] | Potency [17] | Potency [18] | Potency [19] | Potency [20]

CCCCCCCCCCCCCCCC
inactive: outcome [1] | Potency [2] | Potency [3] | Potency [5] | Potency [6] | Potency [7] | Potency [8] | Potency [9] | Potency [10] | Potency [11] | max response [12] 15.7% | Potency [13] | Potency [14] | Potency [15] | Potency [16] | Potency [17] | Potency [18] | Potency [19] | Potency [20]

CCC(=O)CC(C)CC (configuration not stated)
inactive: activation [1] 0.22% [at 0.291 µM] | activity change, negative = cytotoxicity [2] -3.23% [at 0.582 µM] | activity change, negative = cytotoxicity [5] -0.146% [at 0.29 µM] | activity change, negative = cytotoxic [6] 3.77% [at 0.29 µM] | cytotoxicity [7] 6.34% [at 0.29 µM] | activity change, negative = cytotoxic [8] -5.05% [at 0.29 µM] | cytotoxicity increase [9] 5.38% [at 0.29 µM] | activity change, negative = cytotoxicity [10] 5.55% [at 0.29 µM] | viability change, negative = cytotoxic [11] 1.82% [at 0.29 µM] | max response [12] 3.72% | activity change [13] 8.11% [at 0.29 µM, hits give high values] | cytotoxicity increase [14] 5.23% [at 0.29 µM] | activity change, negative = cytotoxic [15] -0.929% [at 0.29 µM] | cytotoxicity [16] 8.2% [at 0.29 µM] | cytotoxicity increase [17] 5.43% [at 0.29 µM] | activity change, negative = cytotoxicity [18] 6.1% [at 0.29 µM] | cytotoxicity increase [19] 9.56% [at 0.29 µM]

CCC(C)C(=O)OC (configuration not stated)
inactive: outcome [1] | Potency [2] | Potency [3] | Potency [5] | Potency [6] | Potency [7] | Potency [9] | Potency [10] | Potency [11] | max response [12] 4.5% | Potency [13] | Potency [14] | Potency [16] | Potency [17] | Potency [18] | Potency [19] | Potency [20]

CCCCOC(=O)C(C)CC (configuration not stated)
inactive: outcome [1] | Potency [2] | Potency [3] | activity change, positive = activation [4] 6.06% | Potency [5] | Potency [6] | Potency [8] | Potency [9] | Potency [10] | Potency [11] | max response [12] 1.36% | Potency [13] | Potency [14] | Potency [15] | Potency [16] | Potency [17] | Potency [18] | Potency [19] | Potency [20]

CS(C)(=O)=O
inactive: outcome [1] | Potency [2] | Potency [3] | Potency [5] | Potency [6] | Potency [8] | Potency [10] | Potency [11] | max response [12] -3.02% | Potency [14] | Potency [15] | Potency [16] | Potency [17] | Potency [18] | Potency [20]

CCOCOCC
inactive: outcome [1] | Potency [2] | Potency [3] | activity change, positive = activation [4] 0.502% | Potency [5] | Potency [6] | Potency [8] | Potency [9] | Potency [10] | Potency [11] | max response [12] 5.75% | Potency [13] | Potency [14] | Potency [15] | Potency [16] | Potency [17] | Potency [18] | Potency [19]
